Bioassay records: PubChem, National Center for Advancing Translational Sciences (NCATS)
Hits are enriched below; roughly 5.3% of the tested compounds scored in any of these assays.
MARV entry inh – blocks Marburg virus binding to or entry into cells; AID 540276; Marburg virus pseudotyped entry inhibition, cell reporter; 1.8% of 300,000 active; Potency, µM (series often up to 37.8 µM), most hits filed as inhibitors; calls by dose curve; tested in HEK293 cells
VACV mCherry inh – inhibitors of vaccinia virus infection (mCherry reporter signal) | Vaccinia virus mCherry reporter infection, fluorescence | Potency, µM (top dose mostly 36.5 µM), usual class: inhibitors | 0.63% of 310,000 active | AID 720579; calls by dose curve; tested in A549 cells; also: nearly all actives have a fitted effect of over 35% in size
HCV inhibitor – inhibitors of hepatitis C virus infection; 3.4% of 340,000 active; Huh7.5.1 HCVcc-Cre infection, luciferase reporter, 44 h; Potency, µM (top dose mostly 41.8 µM), actives largely listed as inhibitors; AID 651820; active = well fitted inhibition curve with a large enough effect; inconclusive = small, poorly fitted or top-dose-only effect, or another doubt; inactive = no such curve, though single readings can be large or run the other way
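Antiviral activity was scored by luciferase reporter output from cells infected with HCVcc-Cre (~0.5 moi) in presence of compound, 44 h infection period, cells seeded 1,000/well 4 h prior.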
LASV entry inh – Lassa virus entry inhibition. Lassa virus pseudotype entry inhibition, cell reporter. Potency, µM (top dose mostly 37.9 µM), most hits filed as inhibitors. 1.2% of 300,000 active. AID 540256; calls by dose curve; tested in HEK293 cells; also: nearly all actives have a fitted effect of over 50% in size
FMDV antiviral – antivirals against foot and mouth disease virus. AID 1159524. Potency, µM (series often up to 57.9 µM), most hits filed as inhibitors. FMDV antiviral cell-based qHTS. 1.2% of 410,000 active; calls by dose curve; tested in HEK293T cells; also: read-out not given here; nearly all actives have a fitted effect of over 45% in size
VACV Venus inh – vaccinia inhibition (Venus reporter); 0.46% of 330,000 active; Potency, µM (top dose mostly 36.5 µM), actives largely listed as inhibitors; Vaccinia virus Venus reporter expression, fluorescence; calls by dose curve; tested in A549 cells; also: nearly all actives have a fitted effect of over 30% in size
A number is an active result; 0 = inactive; ? = inconclusive; - = no result given; [ ] = another dose, or the depositor's remark.

SMILES	MARV entry inh	VACV mCherry inh	HCV inhibitor	LASV entry inh	FMDV antiviral	VACV Venus inh
C[n+]1c(-c2ccccc2)cc2c(=Cc3ccccc3)c3ccccc3n21	?	0	?	7.9µM	3.5µM	0
CCOc1ccc(C(=O)NCCn2cc(SCC(=O)NCCc3ccc(OC)c(OC)c3)c3ccccc32)cc1	?	0	-	?	0	0
COc1ccc(C(=O)COC(=O)c2ccc(NC(=O)c3ccccc3)cc2)cc1	0	-	10µM	0	0	-
N/C(=C\c1ccccc1)c1ccncc1	-	0	-	-	-	0
O=[N+]([O-])c1ccc2c(c1)C=C/C2=C\c1ccc(C=S)cc1	-	0	-	-	-	0
O=c1c2oc3ccccc3c2n(Cc2cccc(Cl)c2)c(=O)n1Cc1ccco1	-	0	-	0	?	0
Cc1cc(C)c2c(CN(C)Cc3ccccc3)cc(=O)oc2c1	-	0	-	9.96µM	0	0
COc1ccccc1NS(=O)(=O)c1cccc(NC(=O)c2cncc(Br)c2)c1	3.5µM	0	13µM	?	0	0
COCCNC(=O)C(=O)Nc1ccc2c(c1)N(S(=O)(=O)c1cccs1)CCC2	?	0	?	1.78µM	0	?
CCC1(C2CCN(Cc3c(C)[nH]c4ccccc34)CC2)NC(=O)N(Cc2ccc3c(c2)OCO3)C1=O (centres undefined)	-	0	-	-	0	0
Cc1cccc(C(=O)Nc2cc3c(cc2N2CCCCC2)n(C)c(=O)c(=O)n3C)c1	0	0	-	0	0	0
O=C(N/N=C/c1ccc(O)cc1)Nc1cccc2nsnc12	?	10µM	?	?	0	?
CN(C)CCOC1c2ccccc2CSc2ccccc21 (centres undefined)	?	0	0	0	0	0
CCOC(=O)c1c(NC(=O)c2ccc(S(=O)(=O)N(C)C3CCCCC3)cc2)sc2c1CCN(C(C)C)C2	-	0	-	?	0	0
CCC(=O)NC(c1ccco1)c1cc(Cl)c2ccccc2c1O (centres undefined)	-	-	-	-	0	-
Cc1ccc(NC(=O)c2cc(S(=O)(=O)N3CCOCC3)cs2)cc1	0	0	?	0	?	0
C=CCN(c1ccccc1)S(=O)(=O)c1cccc(C(=O)N(CC)CC(=O)Nc2c(F)cccc2F)c1	?	0	-	18µM	0	0
Cc1ccc(/C=N/N2C(=S)SC(C)(C)C2N(O)C(=O)Nc2ccc([N+](=O)[O-])cc2)cc1 (centres undefined)	?	?	11µM	0	0	?
COC(=O)c1ccc(OC)c(CSc2nnc(COc3cccc(C)c3)o2)c1	16.4µM	-	?	0	0	-
O=c1c2c3c(sc2n2cnnc2n1Cc1ccccc1)CN(Cc1ccccc1)CC3	0	0	7.9µM	0	?	0
COc1cccc(CN(C)CC2CCCN(CCc3ccccc3C)C2)c1 (centres undefined)	-	-	11µM	-	0	-
COCC(C)n1c(SCc2cc(=O)n3cc(C)ccc3n2)nc2ccccc2c1=O (centres undefined)	5.01µM	0	?	6.31µM	0	0
O=C(Cn1ncc2c3ccccc3n(Cc3ccc(F)cc3)c2c1=O)N1CCC2(CC1)OCCO2	14.1µM	-	?	?	?	0
Cc1c(C(=O)NC2CCN(Cc3ccccc3)C2)oc2c(Cl)cccc12 (centres undefined)	?	?	0	10µM	0	0
CCN1CCCC1CNC(=O)c1cnn(-c2ncc3c(n2)-c2ccc(OC)cc2CC3)c1C1CC1 (centres undefined)	-	0	-	-	0	0
SMILES	MARV entry inh	VACV mCherry inh	HCV inhibitor	LASV entry inh	FMDV antiviral	VACV Venus inh
Cc1ccccc1Nc1oc(-c2ccccc2)nc1-c1ccc(C(F)(F)F)cc1	0	-	-	?	-	-
CCOc1ccc(CCN2C(=O)C(=O)N([C@@H](CC(C)C)CN3CCC[C@@H]3CN3C(=O)C(=O)NC[C@@H]3Cc3ccccc3)C[C@@H]2CC(C)C)cc1	-	0	0	-	?	12.6µM
COc1ccc(C(=O)N2CCN(c3nc4ccccc4o3)CC2)cc1OC	-	0	11µM	-	?	0
CC(C)(C)c1ccc(S(=O)(=O)c2cn(CC(=O)Nc3ccccc3)c3ccccc3c2=O)cc1	0	0	-	0	0	0
CCOC(=O)c1nnn(-c2nc(OC)nc(N3CCCCC3)n2)c1-c1ccccc1	0	-	-	-	-	-
COC(=O)c1ccccc1C(=O)NCC1Cc2cc(-c3nc(C)cnc3C)ccc2O1 (centres undefined)	-	0	-	-	0	0
CC(/C=C/c1ccccc1)=N\Nc1nc(C)cc(C)n1	0	0	0	0	0	0
N#Cc1sc2nc3c(c(-c4ccco4)c2c1N)CCCC3	?	0	7.9µM	0	?	0
COc1ccc(/C=N\N=C(N)N)cc1	?	0	?	?	0	0
CCOC(=O)c1ccc(NS(=O)(=O)c2c(C)n[nH]c2C)cc1	-	-	0	-	0	-
O=C([C@@H]1CC=C[C@@H]2CCN(C3CCCCC3)C(=O)[C@@H]21)N1CCOCC1	-	0	-	-	-	0
O=C(O)c1cc(NC(=O)c2ccc([N+](=O)[O-])cc2)cc(NC(=O)c2ccc([N+](=O)[O-])cc2)c1	0	0	0	0	0	0
CN(C)c1ccc(/C=C2/CCc3ccccc32)cc1	-	0	-	-	-	0
COc1ccc(Cl)cc1NC(=O)COC(=O)c1c(-c2ccccc2)noc1C	-	-	3.98µM	-	?	-
COc1cc(OC)c(NC(=O)c2ccc3c(c2)N(Cc2ccc(C)cc2)CCS3)cc1Cl	0	0	-	0	0	0
O=C(O)CCCC[C@@H]1CCSS1	0	-	-	?	-	-
CC/C(=N/Nc1cccc(C)c1)c1cnnc(SC)n1	?	?	10µM	0	?	0
CCc1nc2cc(C(=O)NC3CCS(=O)(=O)C3)cc(NC(=O)c3ccccc3OC)c2n1C (centres undefined)	-	0	-	-	0	0
Fc1ccc(-c2cn3ccccc3n2)cc1	-	-	0	-	0	-
CNCc1cc(Br)c(OCC(=O)Nc2ccccc2OC)c(OC)c1	?	0	?	0	0	0
CSc1ccccc1NC(=O)CN1CCN(c2ccccn2)CC1	-	-	0	-	0	-
CCCCC(=NCCc1c(C)[nH]c2ccc(OC)cc12)C1=C(O)CC(c2ccccc2)CC1=O (centres undefined)	7.94µM	?	?	?	?	0
COc1ccccc1NC(=O)CSc1nc2sc(C)c(C)c2c(=O)n1C	0	0	10µM	0	0	0
Cc1ccc(NC(=O)c2cc(-c3ccc(Br)s3)nc3ccccc23)cc1F	0	0	-	0	0	0
COC(=O)C1=C2CCCO[C@H]2[C@@H]2[C@@H](C)[C@H](OC)c3ccccc3[C@@H]12	0	-	-	-	-	-
SMILES	MARV entry inh	VACV mCherry inh	HCV inhibitor	LASV entry inh	FMDV antiviral	VACV Venus inh
O=C(c1cc(-c2ccncc2)nc2ccccc12)N1CCN(c2ccc(N3CCOCC3)nn2)CC1	14.6µM	0	-	0	0	0
Cc1csc2ncnc(NCCc3ccccn3)c12	-	-	7.08µM	-	?	-
O=C(CCl)N1CCN2C(=O)c3ccccc3C12c1ccc(Cl)cc1 (centres undefined)	?	0	0	0	10µM	0
Cc1nn(C)c2c1c(C(F)(F)F)cc(=O)n2Cc1ccc(Br)cc1F	-	0	-	0	0	0
Cc1ccc(C)c(Cn2c3ccccc3c3cnn(CC(=O)NCc4ccccc4)c(=O)c32)c1	0	0	-	0	0	0
CCOC(=O)Cc1csc(NC(=O)c2ccc(C)c(S(=O)(=O)N3CCOCC3)c2)n1	-	-	?	-	32µM	-
CC(NC(=O)/C(C#N)=C/c1ccc(Cl)c([N+](=O)[O-])c1)c1ccccc1 (centres undefined)	?	-	35.5µM	?	31.6µM	-
